This is a sample that favours compounds with a hit; in the whole collection about 4.7% have one here.
D1 PAM: human D1 dopamine receptor positive modulation; HEK293 TREx D1 cells, calcium flux, dopamine EC20 potentiation; AID 504651; potentiation, % at 10 µM; actives 0.036% (n = 360,000); in the data active means potentiation above about 30%; further: 0% is about no effect
D1 antag: human D1 dopamine receptor antagonism | P21728 | HEK293 TREx D1 cells, calcium flux, dopamine EC80; stronger effect = lower value | activity change, negative = inhibition, % at 10 µM | actives 3.2% (n = 360,000) | AID 504652; in the data active means activity change below about -30%; further: on the % scale 0 is the no-effect control and ±100 the full control effect
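Compound effects on dopamine-evoked calcium signalling were measured in tetracycline-induced HEK293 Trex D1 cells. Dopamine at EC80 followed a 180 s compound pre-read, and fluorescence was tracked kinetically for 180 s more.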
TRHR enhancer-1: allosteric enhancers of human TRH receptor. P34981. TRHR cells, fluo-8 calcium fluorescence, EC20 TRH enhancement. enhancement, % at 2 µM. actives 0.66% (n = 360,000); in the data active means enhancement above about 30%; further: 0% is about no effect
Target sequence (P34981 whole entry, looked up): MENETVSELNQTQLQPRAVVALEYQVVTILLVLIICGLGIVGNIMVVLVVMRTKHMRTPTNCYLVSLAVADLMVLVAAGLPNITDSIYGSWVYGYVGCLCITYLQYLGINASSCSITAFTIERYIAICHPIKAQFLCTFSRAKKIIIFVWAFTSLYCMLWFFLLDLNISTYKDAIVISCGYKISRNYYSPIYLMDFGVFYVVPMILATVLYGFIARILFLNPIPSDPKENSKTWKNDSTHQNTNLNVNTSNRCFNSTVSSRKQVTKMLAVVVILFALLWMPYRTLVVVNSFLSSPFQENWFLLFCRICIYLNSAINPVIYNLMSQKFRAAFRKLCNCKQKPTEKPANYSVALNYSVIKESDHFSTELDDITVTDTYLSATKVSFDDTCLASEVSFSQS
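TRHR-expressing cells loaded with fluo-8 calcium dye were read kinetically (ex 480/em 530) during compound addition, then stimulated with an EC20 of TRH (10 nM final). Enhancement of the Gq-mediated intracellular calcium response was scored.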
D1 ag: agonists of human D1 dopamine receptor; P21728; HEK293 T-REx D1 cells, calcium flux, agonist mode; activation, % at 2 µM; actives 1% (n = 360,000); AID 504660; further: 0% is about no effect
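Tetracycline-induced HEK293 TREx D1 cells, force-coupled to calcium signalling, were dye-loaded with a no-wash calcium kit. Compound was pin-added after a 10 s baseline. Fluorescence was read kinetically at 1 cycle/s for 180 s, with calcium rises flagged as agonism.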
TRHR agonist-1: TRH receptor (human) agonism. TRHR cells, calcium flux fluo-8, FDSS agonist mode. activation, % at 2 µM. AID 493084. actives 0.18% (n = 360,000). P34981; further: 0% is about no effect
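TRHR-expressing cells loaded with fluo-8 calcium dye; 23 nL library compound pin-transferred, kinetic FDSS fluorescence (Ex 480/Em 530) recorded about 180 s for agonist-induced calcium release, before a 10 nM TRH EC20 addition for potentiator mode.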
TRHR enhancer-2: human TRH receptor allosteric enhancement confirmation. shares compounds with TRHR enhancer-1. TRH receptor cell assay, enhancer confirmation qHTS. activity change, negative = inhibition, % at 46.1 µM. 970 tested, under 10 active; active means well fitted curve in the direction sought with a large enough effect; inconclusive means small, poorly fitted or top-dose-only effect, or another doubt; inactive means no such curve, though single readings can be large; an effect the other way counts as inactive or inconclusive;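 further: compound effect scored on response to added TRH at EC20 of 10 nM; 0% is about no effect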
TRHR agonist-2: confirmation of human TRH receptor agonists; shares compounds with TRHR enhancer-1; TRHR-expressing cells, agonist activation read-out; Potency, µM (top dose mostly 46.1 µM), without a hit: at the highest dose activation, actives largely listed as activators; actives 8% (n = 970); active means well fitted curve in the direction sought with a large enough effect; inconclusive means small, poorly fitted or top-dose-only effect, or another doubt; inactive means no such curve, though single readings can be large; an effect the other way counts as inactive or inconclusive; further: potency means the concentration at half of the fitted maximal effect; 0% is about no effect; nearly all actives have a fitted effect of over 75% in size
Starred values were filed as active, the others as inactive; ? = inconclusive; . = no result given. Unless noted, no stated cut-off is given here; in the data, active means activation above about 30%; inactive means the rest.

SMILES	D1 PAM	D1 antag	TRHR enhancer-1	D1 ag	TRHR agonist-1	TRHR enhancer-2	TRHR agonist-2
CCN(CC)c1ccc(/C=C2\SC(N)=NC2=O)cc1	0.0	8.2	26.7	59.7*	29.2	0.7	?
CCOc1ccc(CCNC(=O)NCc2noc3ccc(C)cc23)cc1	1.6	-5.1	13.6	-1.5	-0.7	.	.
COc1ccc(OC)c(S(=O)(=O)N2Cc3ccccc3CC2C(=O)Nc2ccc(C(C)=O)cc2)c1 (stereo not given)	-2.2	-1.0	-7.3	5.6	1.2	.	.
Cc1ccc(CNC(=O)C2CCCN2S(=O)(=O)c2ccc(F)cc2)cc1 (stereo not given)	-4.9	12.9	47.3*	0.5	-0.9	-4.3	2.4%
O=C(N/N=C/c1c(O)n(-c2ccc(Cl)cn2)c(=O)c2ccccc12)c1ccncc1	-8.8	-6.0	6.3	44.5*	38.2*	11.3	20.6µM*
CCCn1c(SCC(=O)N2CCCCC2)nnc1C(C)C	-1.9	7.1	-5.3	3.6	32.0*	-4.4	1.0%
O=C(C1=C(O)C(=O)N(c2nccs2)C1c1ccccc1)c1cc2ccccc2o1 (stereo not given)	-0.1	-14.0	1.7	107.1*	57.4*	?	4.61µM*
Cc1ccc(S(=O)(=O)NC(C)c2ccccc2)cc1[N+](=O)[O-] (stereo not given)	0.6	1.5	58.0*	0.8	-0.5	1.8	-0.4%
CCn1c(CC(=O)Nc2ccccc2)n[nH]c1=S	-0.3	7.4	52.0*	2.9	0.0	-0.2	-0.7%
CCc1nn(CC(=O)N2CCCCC2)c(=O)c2cc3sccc3n12	-3.9	-8.4	16.1	-0.5	-0.4	.	.
Cc1cccnc1NC(=O)CN1C(=O)c2ccccc2S1(=O)=O	0.3	2.5	-2.2	1.6	0.3	.	.
C[C@@H](C(=O)N1CCNCC1)n1cc(CCCN=C(N)N)nn1	-2.1	0.3	64.1*	5.9	0.2	-2.3	-0.7%
O=C(NCc1cccs1)Nc1cc(Cl)ccc1Cl	-8.8	1.3	41.4*	16.1	-4.4	-5.1	2.7%
Oc1ccc(C(c2nnnn2C2CCCC2)N2CCc3ccccc3C2)cc1 (stereo not given)	-1.4	4.3	0.7	1.6	44.6*	-12.5	0.7%
Cc1cccn2c(=O)c(C=Nc3ccccc3)c(NCCO)nc12	0.5	-4.0	44.0*	1.1	0.1	-15.1	0.4%
CS(=O)(=O)c1ccc(Cl)c(NC(=O)CCl)c1	6.0	-0.9	-2.5	3.2	0.3	.	.
CCN(CC)C(=O)C1CCN(c2ncnc3c2cnn3-c2ccc(C)cc2C)CC1	-4.0	-8.7	44.5*	0.7	-0.6	-6.8	1.8%
COc1ccc(Nc2nc3ccccc3n3c(N)nnc23)cc1	-0.6	8.5	6.1	1.0	0.4	.	.
CCc1ccccc1NC(=O)CSC1=Nc2ccccc2C2=NC(Cc3ccccc3)C(=O)N12 (stereo not given)	0.5	-6.9	-1.4	-1.0	-0.3	.	.
Cc1cc(NC(=O)CCN2C(=O)c3ccccc3C2=O)no1	-3.4	1.5	56.3*	1.7	-1.4	0.0	-0.5%
Cc1ccc(NC(=O)c2c(NC(=O)c3ccccc3)sc3c2CCC3)cc1	0.1	-10.7	-6.7	-1.7	-0.2	.	.
COCCOC(=O)C1=C(C)N(c2ccccc2)C(=O)NC1c1cccc([N+](=O)[O-])c1 (stereo not given)	-2.5	-7.2	49.8*	0.3	-1.1	-19.3	-0.1%
CCOC(=O)c1sc(NC(=O)/C=C/c2ccc(OCC)cc2)c(C(=O)OCC)c1C	-2.1	-7.3	0.2	3.7	0.5	.	.
CCN(CC)C(=O)c1cc2c(=O)c3cc(Cl)ccc3oc2nc1C	-3.8	-17.8	72.6*	3.5	-2.0	-0.1	-0.7%
COC(=O)Cc1c(C)c2cc3c(c(C)c2oc1=O)OCN(CCc1ccccc1F)C3	-1.6	-8.6	-4.3	5.5	7.6	.	.
SMILES	D1 PAM	D1 antag	TRHR enhancer-1	D1 ag	TRHR agonist-1	TRHR enhancer-2	TRHR agonist-2
CCCN1CCC(CCOc2ccccc2)(C(=O)OCC)CC1	-1.9	2.5	55.7*	3.4	0.0	-4.3	0.9%
COc1ccc(S(=O)(=O)Nc2cccc3cccnc23)c([N+](=O)[O-])c1	-2.4	-28.2	-4.2	4.3	1.3	.	.
C(#Cc1ccccc1)C[N+]1(CC#Cc2cccc3ccccc23)CCCC1	-6.2	-24.7	2.8	1.4	0.3	.	.
Cc1cccc(OCc2nnc(SC(C)C(=O)O)n2Cc2ccccc2)c1 (stereo not given)	-8.3	-18.9	41.4*	2.3	1.2	12.2	-0.6%
N#C/C(=C/c1ccc(F)cc1)c1nc(CCN2C(=O)c3ccccc3C2=O)cs1	-7.7	-18.1	7.0	21.7	28.1	-1.3	2.6%
COc1ccccc1N(CC(=O)NCc1cccnc1)S(C)(=O)=O	-1.2	20.2	48.0*	1.4	0.2	8.4	0.9%
Nc1c(C(=O)c2ccc3c(c2)OCO3)sc(Nc2ccccc2F)c1S(=O)(=O)c1ccccc1	-1.0	3.6	-2.4	21.3	1.1	.	.
CCCNC(=O)Cn1c(=O)/c(=C\c2ccc(-c3cccc([N+](=O)[O-])c3)o2)s/c1=C\C(=O)C(C)(C)C	-3.4	2.1	7.0	18.8	3.6	.	.
O=S(=O)(NC[C@@H]1CCC[C@H](CNS(=O)(=O)c2c(F)cccc2F)C1)c1ccc2c(c1)OCCO2	-4.5	-1.6	-1.2	5.9	1.1	.	.
COC(=O)c1c(C)oc(C)c1S(=O)(=O)NCC1CC1	-10.6	-5.2	1.8	3.5	-1.3	.	.
COc1ccccc1N/C=C/c1onc(C)c1[N+](=O)[O-]	-3.0	-12.4	0.2	140.1*	46.9*	3.9	?
COc1ccccc1CNC(=O)c1ccc(OC(F)F)c(OC)c1	-4.8	5.8	51.5*	0.6	-0.6	-5.5	0.7%
CCC(C)(C)NC(=O)C(c1cccn1C)N(C(=O)Cn1nnc2ccccc21)c1ccc(F)cc1 (stereo not given)	0.7	1.7	-16.6	5.5	28.9	-4.2	?
CCOCCCn1c(SCC(=O)Nc2ccc(OC)cc2OC)nc2ccccc2c1=O	2.8	14.3	20.3	-1.7	-0.3	.	.
COc1cccc(C(=O)CC2(O)C(=O)Nc3ccc(Cl)cc32)c1 (stereo not given)	2.5	9.7	-2.5	11.0	1.2	.	.
O=C(NC(Cc1ccccc1)C(=O)N1CCCCC1)c1ccccc1 (stereo not given)	-0.2	6.7	-3.4	-0.1	-0.2	.	.
O=C(CN1C(=O)NC2(CCCCCC2)C1=O)c1ccc(OC(F)F)cc1OC(F)F	-3.4	-2.5	12.2	1.3	0.8	.	.
Oc1c(/C=N/c2ccccn2)sc2ccccc12	-1.8	10.3	41.0*	14.4	6.7	7.3	?
Cc1cccc(CNC(=O)C2CCN(c3nn4cc(-c5ccc(F)cc5)nc4s3)CC2)c1	-2.5	8.7	3.5	-2.1	0.0	.	.
O=[N+]([O-])c1ccc(N2N=C(c3ccco3)CC2c2ccccc2)cc1 (stereo not given)	-5.5	1.2	-8.6	49.9*	27.7	6.3	?
